Measurements published in PubChem BioAssay AID1159580 (chemical genetic matrix, 2015).
Out of some 5,500 compounds screened, about 2,000 (36%) were called active. Not shown: some 18% with an inconclusive outcome. Rule as the data show it: active = normalized growth mostly below about 0.91 (no sharp cut-off); inconclusive = no clear call, values can overlap the other calls; inactive = mostly above about 0.92. The list shows a part of the results.

Assay: chemical genetic growth profiling, strain panel (AID 1159580);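 also: tested at 20 µM; growth read once vehicle control cultures reached saturation at 30 °C; 1 = growth at the plate median or of vehicle wells; lower values mean less growth of the strain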
Conditions: S. cerevisiae deletion strains, growth OD

Measured: normalized growth

CC(CC(C(N)=O)(c1ccccc1)c1ccccc1)N(C)C (stereo not given)
inactive: locus YAL021C, strain ccr4, stronger effect = lower value 0.952 | locus YAL026C, strain drs2, stronger effect = lower value 0.977 | locus YAL030W, strain snc1, stronger effect = lower value 0.996 | locus YBL061C, strain skt5, stronger effect = lower value 0.983 | locus YBR009C, strain hhf1, stronger effect = lower value 0.988 | locus YBR023C, strain chs3, stronger effect = lower value 0.949 | locus YBR171W, strain sec66, stronger effect = lower value 0.967 | locus YBR231C, strain swc5, stronger effect = lower value 0.994 | locus YBR279W, strain paf1, stronger effect = lower value 0.995 | locus YCL011C, strain gbp2, stronger effect = lower value 0.963 | locus YCL016C, strain dcc1, stronger effect = lower value 0.989 | locus YCL061C, strain MRC1, stronger effect = lower value 0.981 | locus YCL069W, strain vba3, stronger effect = lower value 0.976 | locus YCR088W, strain abp1, stronger effect = lower value 0.973 | locus YDL005C, strain med2, stronger effect = lower value 0.989 | locus YDL040C, strain nat1, stronger effect = lower value 0.996 | locus YDR001C, strain nth1, stronger effect = lower value 0.974 | locus YDR069C, strain doa4, stronger effect = lower value 0.973 | locus YDR137W, strain rgp1, stronger effect = lower value 0.968 | locus YDR159W, strain sac3, stronger effect = lower value 0.981 | locus YDR195W, strain ref2 0.981 | locus YDR297W, strain sur2, stronger effect = lower value 0.983 | locus YDR334W, strain swr1, stronger effect = lower value 0.942 | locus YDR335W, strain msn5, stronger effect = lower value 0.978 | locus YDR392W, strain spt3, stronger effect = lower value 0.958 | locus YEL003W, strain gim4, stronger effect = lower value 0.982 | locus YEL037C, strain rad23, stronger effect = lower value 0.939 | locus YEL061C, strain CIN8 (second series), stronger effect = lower value 0.982 | locus YER015W, strain faa2, stronger effect = lower value 1.01 | locus YER016W, strain bim1, stronger effect = lower value 0.982 | locus YER111C, strain swi4, stronger effect = lower value 0.994 | locus YER155C, strain BEM2 (second series), stronger effect = lower value 0.985 | locus YFR010W, strain ubp6, stronger effect = lower value 0.964 | locus YGL167C, strain pmr1, stronger effect = lower value 0.988 | locus YGL173C, strain kem1, stronger effect = lower value 0.975 | locus YGL227W, strain vid30, stronger effect = lower value 0.989 | locus YGL240W, strain doc1, stronger effect = lower value 0.981 | locus YGL253W, strain hxk2, stronger effect = lower value 0.937 | locus YHR013C, strain ard1, stronger effect = lower value 0.951 | locus YHR027C, strain rpn1, stronger effect = lower value 0.978 | locus YHR030C, strain SLT2, stronger effect = lower value 1.02 | locus YHR079C, strain IRE1, stronger effect = lower value 1.02 | locus YHR142W, strain chs7, stronger effect = lower value 0.957 | locus YJL092W, strain hpr5, stronger effect = lower value 0.969 | locus YJL095W, strain BCK1 (second series), stronger effect = lower value 0.983 | locus YJL095W, strain BCK1, stronger effect = lower value 0.992 | locus YJL115W, strain asf1, stronger effect = lower value 0.962 | locus YJL129C, strain trk1, stronger effect = lower value 0.952 | locus YJL154C, strain vps35, stronger effect = lower value 0.984 | locus YJL164C, strain tpk1, stronger effect = lower value 0.974 | locus YJL166W, strain qcr8, stronger effect = lower value 0.987 | locus YJL187C, strain SWE1, stronger effect = lower value 0.984 | locus YJR066W, strain TOR1, stronger effect = lower value 0.969 | locus YKL160W, strain elf1, stronger effect = lower value 0.978 | locus YKR026C, strain gcn3, stronger effect = lower value 0.979 | locus YKR091W, strain srl3, stronger effect = lower value 0.987 | locus YLL001W, strain dnm1, stronger effect = lower value 0.994 | locus YLL026W, stronger effect = lower value 0.986 | locus YLL041C, strain sdh2, stronger effect = lower value 0.979 | locus YLR027C, strain aat2, stronger effect = lower value 0.989 | locus YLR113W, strain HOG1, stronger effect = lower value 0.999 | locus YLR221C, strain rsa3, stronger effect = lower value 0.979 | locus YLR258W, strain gsy2, stronger effect = lower value 0.978 | locus YLR262C, strain YPT6 (second series), stronger effect = lower value 0.977 | locus YLR320W, strain mms22, stronger effect = lower value 0.992 | locus YLR342W, strain FKS1, stronger effect = lower value 0.986 | locus YLR357W, strain rsc2, stronger effect = lower value 0.992 | locus YLR370C, strain arc18, stronger effect = lower value 0.984 | locus YLR384C, strain iki3, stronger effect = lower value 0.994 | locus YML120C, strain ndi1, stronger effect = lower value 0.97 | locus YMR058W, strain fet3, stronger effect = lower value 0.967 | locus YMR125W, strain sto1, stronger effect = lower value 0.995 | locus YMR129W, stronger effect = lower value 0.972 | locus YMR205C, strain PFK2, stronger effect = lower value 0.965 | locus YMR231W, strain pep5, stronger effect = lower value 0.983 | locus YNL071W, strain lat1, stronger effect = lower value 0.979 | locus YNL183C, strain NPR1, stronger effect = lower value 0.973 | locus YNL209W, strain ssb2, stronger effect = lower value 0.983 | locus YNL248C, strain rpa49, stronger effect = lower value 0.941 | locus YNL322C, strain KRE1 (second series), stronger effect = lower value 0.983 | locus YNR049C, strain mso1, stronger effect = lower value 0.976 | locus YOR001W, strain rrp6, stronger effect = lower value 0.959 | locus YOR070C, strain gyp1, stronger effect = lower value 0.99 | locus YOR080W, strain dia2, stronger effect = lower value 0.971 | locus YOR083W, strain WHI5, stronger effect = lower value 0.973 | locus YOR106W, strain vam3, stronger effect = lower value 0.982 | locus YOR231W, strain MKK1, stronger effect = lower value 1.04 | locus YOR265W, strain rbl2, stronger effect = lower value 0.991 | locus YOR270C, strain vph1, stronger effect = lower value 0.954 | locus YOR290C, strain snf2, stronger effect = lower value 0.988 | locus YPL051W, strain arl3, stronger effect = lower value 0.996 | locus YPL078C, strain atp4, stronger effect = lower value 0.94 | locus YPL106C, strain sse1, stronger effect = lower value 0.968 | locus YPL240C, strain hsp82, stronger effect = lower value 0.967 | locus YPL256C, strain CLN2, stronger effect = lower value 1.03
